# About 13,000 (27%) of roughly 48,000 compounds showed an effect of 50% or more. The list shows a part of the results.
# Tested on: Wolbachia pipientis
# Experiment: Anti-Wolbachia Cell-Based Screen
# Assay type: functional
# Set-up: scale not given: in the data most compounds retested in dose-response had high values
# Conditions: 5 µM
row,Compound,Percent Effect [%]
1,O=C(O)C(F)(F)F.O=C(c1cocn1)N1CCC2(CC1)COC(COCc1ccccn1)C2 (centres undefined),-10.48
2,O=C(c1cc(=O)n(-c2ccccc2)[nH]1)N1CCCC(c2ccn[nH]2)C1 (centres undefined),77.64
3,CN(C)C1CCN(C(=O)c2n[nH]c3c2CCN(CC2CCC2)C3)CC1,111.2
4,COCCCOC1CN(C(=O)c2[nH]nc3c2CCCC3)C1,-6.811
5,Cc1cc(C)n(CC2CN(CC(=O)Nc3c(C)n[nH]c3C)CCO2)n1 (centres undefined),-5.671
6,Cc1nc(CN2CC(=O)N(C)c3ccccc3C2=O)no1,7.895
7,CS(=O)(=O)N1CCCC12CCCN(c1nccs1)C2 (centres undefined),4.667
8,O=S(=O)(NCCn1ccc(-c2ccccn2)n1)C1CCCCC1,96.49
9,COc1cccc(F)c1C(C)NC(=O)NCc1cc(C(C)C)no1 (centres undefined),-6.055
10,Cc1cccc(CNCC2COC3(CCCC3)O2)c1C (centres undefined),-2.633
11,O=C(O)C(F)(F)F.O=C(c1ccco1)N1CC2(CCNCC2)c2cc(Cl)ccc21,104.6
12,N#Cc1cc(F)c(NCCc2cccnc2)c(F)c1,0.2383
13,NC(=O)c1cc(-n2cc(-c3cccc(C(=O)O)c3)cn2)cs1,-1.419
14,CSc1ccc(CN(C(=O)c2cc(=O)[nH]c(=O)[nH]2)C2CC2)cc1,1.499
15,O=C(NCc1cccc(F)c1)NCC(O)c1cccc(F)c1 (centres undefined),96.97
16,COC(=O)C(NC(=O)COC1CCCC1)c1cc(F)ccc1F (centres undefined),0.6159
17,COc1cccc([C@H]2CN(C(=O)c3cc(C)on3)C[C@@H]2N)c1,-12.5
18,COc1nc2ccn(CCNc3cc(C)ccn3)c(=O)c2cc1C#N,-7.591
19,CCCS(=O)(=O)N(C)C(=O)CCc1ccccc1,-9.766
20,CC(C)c1noc(CN2CCN(C(=O)c3ccccc3F)CC2)n1,4.935
21,Cc1ccc(CN2Cc3nnn(C)c3C(COCC3CC3)C2)o1.O=C(O)C(F)(F)F (centres undefined),1.722
22,COCc1ncn2c1CN(S(=O)(=O)c1cccs1)CCC2,-6.89

row,Compound,Percent Effect [%]
1,CN(Cc1ccsc1)Cc1nc(-c2cnccn2)no1,-7.726
2,CCn1cnnc1CNC(=O)NCC(C)(CC)N1CCOCC1 (centres undefined),-7.317
3,OCC1CCN(Cc2cc3c(cc2Br)OCCO3)CC1,-6.909
4,C/C(=C\c1ccco1)CN(C)C(C)c1ccccn1 (centres undefined),4.306
5,CCc1nnsc1C(=O)NC(CC(C)C)C(=O)OC (centres undefined),-4.538
6,Cc1cc(C)n(-c2ccnc(N3CCC(C(=O)N4CCCC4)CC3)n2)n1,4.916
7,NC(=O)c1cccc(CCNC(=O)N2CCCC2)c1,-5.891
8,CCn1cnnc1CNC(=O)NCC(C(C)C)N1CCOCC1 (centres undefined),-2.117
9,Cc1cccc(N2CCC(N3CCCC4(CN(C)C(=O)O4)C3)CC2)c1C (centres undefined),11.85
10,CC(=O)N1CC2(CCN(C(=O)c3ccoc3)C2)C1,-7.067
11,O=c1[nH]c(NCc2cccc(-c3ccccc3)c2)nc2c1CCNC2,-0.2023
12,CC(=O)N1CCC(C(=O)N(CC(F)F)c2cccc(Cl)c2)CC1,3.709
13,O=C(O)C(F)(F)F.O=C(c1ccncc1F)N1CC[C@@H]2OC(COCC3CC3)CC[C@@H]21 (some centres undefined),97.57
14,O=C(c1ccccn1)N1CCCC(c2nccn2Cc2ccncc2)C1 (centres undefined),-10.11
15,CCC[C@H]1CN(CCOC)C[C@@H]1NC(=O)Cn1cc(C)cn1,-1.609
16,COc1cc2c(cc1OC)S(=O)(=O)N(Cc1cc(C)on1)C2=O,-6.413
17,COc1ncccc1CN1CCC2(CCCN2S(C)(=O)=O)CC1.O=C(O)C(F)(F)F.O=C(O)C(F)(F)F,2.287
18,Cn1c(CO)nnc1CC1CCN(Cc2ccc(C#N)cc2)CC1,25.57
19,CCc1csc(C2CCCN(C(=O)c3ccncc3)C2)n1 (centres undefined),12.22
20,N#Cc1ccc(C2CC(=O)Nc3c2cnn3C2CCCC2)cc1 (centres undefined),11.66
21,O=C(CC1CCN(c2cccnn2)CC1)Nc1nncs1,96.76
22,CCN(CCC(F)(F)F)C(=O)Nc1cccc(N2CCOCC2)c1,-10.51

row,Compound,Percent Effect [%]
1,Cc1noc(CCCC(=O)N2CSCC2C(=O)NCC2CC2)n1 (centres undefined),8.382
2,N#CCC(=O)NCc1nnc2n1CCN(Cc1ccsc1)C2,-8.086
3,CCNc1cc2c(nn1)CCN(C(=O)Cc1c(C)noc1C)C2,-1.817
4,CCOCc1nc(N2CCOCC2)sc1C(=O)NCCCc1ccco1,102.3
5,Cc1cc(C(=O)NCC2CCCO2)c(C)n1-c1cccnc1 (centres undefined),-0.4746
6,COc1ccccc1-c1ccc(C2CCCN(C(C)=O)C2)nc1 (centres undefined),120.7
7,COc1c(CNCc2ccccc2CO)c(C)nn1C,-3.857
8,CC(C)=CCN1CCN(Cc2ncc[nH]2)[C@H]2CS(=O)(=O)C[C@H]21,-11
9,NC(=O)c1cc(C2CCCN(CCCOc3ccccc3)C2)n[nH]1 (centres undefined),-3.314
10,CNC(=O)C(C)(C)N1CCC[C@H]1C(=O)NC1CCCC1,1.106
11,O=C(NCc1ccc2c(c1)OCO2)[C@H]1C=CCN1c1ncccn1,120.2
12,Cn1ccnc1CN1CCO[C@H]2C(CNC(=O)c3ccco3)CC[C@@H]21.O=C(O)C(F)(F)F (some centres undefined),-4.038
13,CCOc1ccccc1N1CCN(c2nnc(C)o2)CC1,100.3
14,CN(C)CC1(O)CCCN(C(=O)c2ccccc2-n2cccn2)C1 (centres undefined),-10.31
15,CCCc1cc(N2CCCC2Cn2cc(C)cn2)n2ncnc2n1 (centres undefined),-1.643
16,CN(CC(=O)N1CCC(C(O)c2ccccc2)CC1)c1cnccn1 (centres undefined),-4.983
17,CCc1ccc(CN2C[C@H](OCC(=O)N(C)C)[C@H]3COC[C@H]32)o1.O=C(O)C(F)(F)F,117.7
18,Cc1nc(C)c(C(=O)NCCNc2cc(N3CCCC3)ncn2)s1,20.28
19,CSc1ccc(-c2nc(CN3CCC(NC(C)=O)C3)c(C)o2)cc1 (centres undefined),-8.203
20,CN1CCOC(C(=O)Nc2nnc(Cc3ccc(F)cc3)[nH]2)C1 (centres undefined),-0.8523
21,CS(=O)(=O)c1ccc(CNC(=O)NCC2CCOC2)cc1 (centres undefined),-15.52
22,Cc1nn(C)c2nc(N(Cc3nccs3)C3CC3)sc12,96.11

row,Compound,Percent Effect [%]
1,Cc1ccc(C(=O)Nc2ccccc2N2CCCC2)n1C,84.28
2,O=C(N1CCCC1)N1CCC2(CC1)CN(c1cccnc1)C(=O)CO2.O=C(O)C(F)(F)F,93.48
3,Cc1ncsc1CN1CCn2c(COc3cccnc3)cnc2C1C.O=C(O)C(F)(F)F.O=C(O)C(F)(F)F (centres undefined),-6.197
4,CNC(=O)NC(=O)CSC(C)c1ccccc1F (centres undefined),-20.44
5,CCCC(=O)NCCc1nc2cc(-c3ccc(OC)cc3)ncn2n1,102.6
6,Cc1nn(C)c(N(C)C)c1CNCc1cnn(Cc2ccccc2)c1,0.347
7,CC(C)NC(=O)CN(C)C(=O)c1c(Br)c2ccccc2n1C,-8.15
8,CCN1CCc2cc(-c3cncn3CCNC3CCS(=O)(=O)C3)ccc21.Cl (centres undefined),103
9,CC(=O)c1cc(CC(=O)NCc2ccc(F)cc2)cs1,-15.8
10,CC1(NC(=O)CC2CCc3ccccc32)CCOCC1 (centres undefined),-18.69
11,Cc1cccc(COCC2c3nnn(C)c3CCN2Cc2ccoc2)n1.O=C(O)C(F)(F)F.O=C(O)C(F)(F)F (centres undefined),-0.8413
12,COC(=O)CNC(=O)CSCc1nc(O)c2cc(C)sc2n1,28.1
13,CC(=O)N1CCCC1c1nccnc1NCc1cccnc1 (centres undefined),106.4
14,Cc1cccc(CN2CCc3c(nc(N4CCC(C)CC4)[nH]c3=O)C2)n1,-8.966
15,CN1CCOC(CN(C(=O)Cc2ccccc2F)c2nccs2)C1 (centres undefined),-6.62
16,CNc1ccc(CC2CCCN(C(=O)c3cccc(C)n3)C2)nn1 (centres undefined),125.2
17,COCc1nc(Cn2c(C)cc(C(F)(F)F)cc2=O)no1,116.4
18,CNC(=O)NCC(=O)Nc1ccccc1N1CCc2ccccc21,-5.269
19,CC(=O)N1CCN([C@@H]2CC[C@@H](NC(=O)c3cc(C)cs3)[C@H]2O)CC1,116.4
20,CN(C)c1ncccc1CNS(=O)(=O)c1cc(F)ccc1F,114.6
21,COc1cccc(-n2nnc(C(=O)N3CCCC3)c2C)c1,-5.233
22,CCC(NC(=O)Cn1ccc(=O)n(C)c1=O)c1ccc(OC)cc1 (centres undefined),1.056

row,Compound,Percent Effect [%]
1,Cc1cn[nH]c1C1COCCN1C(=O)c1ccc2[nH]nnc2c1 (centres undefined),120.8
2,Cc1cc(N2CCCN(C(=O)Cc3cccnc3)CC2)ccn1,-24.68
3,Cc1ccc(-c2nnc(CN3CCNC(=O)C3)o2)cc1,-29.77
4,Cc1cn(Cc2ccc(F)c(F)c2)nc1N,106.9
5,COCCN(Cc1ccc(F)cc1Cl)C(=O)c1cc(C)n[nH]1,6.366
6,O=C(NCc1ccnc(C2CCCOC2)n1)c1cccs1 (centres undefined),112.2
7,CCN(CC)Cc1cc(C(=O)N2CCCC(O)(CO)C2)c(C)o1 (centres undefined),4.357
8,Cc1ccc(CS(=O)(=O)CC(=O)NCCCOC(C)C)cc1,104.7
9,CN(C)C(=O)[C@H]1CCS(=O)(=O)[C@@H]2CN(c3ncccn3)C[C@H]12,99.37
10,O=C(NC[C@]12COC[C@H]1CN(CC1CCOCC1)C2)c1ccco1.O=C(O)C(F)(F)F,6.419
11,O=C(Nc1cnc2n1CCCC2)c1cccc(-n2cnnc2)c1,-1.722
12,CCOCC(=O)N1CCC(Cc2nnc(SC)n2C)CC1,5.722
13,COCCC(=O)N1CCCC1c1cccc(C)c1C (centres undefined),3.518
14,CCN(CC)S(=O)(=O)N1CCc2nc(C3CCNCC3)ncc2C1.Cl,116.7
15,O=C(NCC1(c2ccc(F)cc2)CCC1)N1CCC2(C1)OCCO2,-19.46
16,COc1ccc(Br)cc1NCC(=O)NC(C)(C#N)C1CC1 (centres undefined),14.48
17,CCc1cnc2c(c1Nc1ccc3c(c1)OCO3)c(=O)n(C)c(=O)n2C,105.3
18,OC(COCc1cccs1)CSc1nnc2ccccn12 (centres undefined),9.754
19,O=C(C1CCCN(Cc2cccnc2)C1)N1CCc2sccc2C1 (centres undefined),6.643
20,CNC(=O)c1cc(NC(=O)Nc2cnn(CC(C)C)c2)ccc1F,106.8
21,Cc1cnn(CC2CCCCN2C(=O)CN(C)C2CC2)c1 (centres undefined),4.023

# From ChEMBL document CHEMBL3988442, “University of Dundee, Small-Polar-MMV Screening Library” (2021)
